Screening results: PubChem BioAssay, several laboratories
In the library only some 32% were active in any assay of this set; here they are far more common.
PostGolgi ctrl: yeast control strain growth, post-Golgi counter-screen | efflux-deficient yeast background strain, growth absorbance A615, 16 h | inhibition, % at 10 µM | actives 5% (n = 98,000)
CYP2C19 inh: blocks human cytochrome P450 2C19 | CYP2C19 Supersomes, luciferin-H EGE luminescence, 30 min | inhibition, % at 5 µM | actives 21% (n = 96,000);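 active means CYP2C19 inhibition above a set limit at 5 µM in the primary screen, cut at about 50% in these data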
Target sequence (P33261 whole entry, looked up): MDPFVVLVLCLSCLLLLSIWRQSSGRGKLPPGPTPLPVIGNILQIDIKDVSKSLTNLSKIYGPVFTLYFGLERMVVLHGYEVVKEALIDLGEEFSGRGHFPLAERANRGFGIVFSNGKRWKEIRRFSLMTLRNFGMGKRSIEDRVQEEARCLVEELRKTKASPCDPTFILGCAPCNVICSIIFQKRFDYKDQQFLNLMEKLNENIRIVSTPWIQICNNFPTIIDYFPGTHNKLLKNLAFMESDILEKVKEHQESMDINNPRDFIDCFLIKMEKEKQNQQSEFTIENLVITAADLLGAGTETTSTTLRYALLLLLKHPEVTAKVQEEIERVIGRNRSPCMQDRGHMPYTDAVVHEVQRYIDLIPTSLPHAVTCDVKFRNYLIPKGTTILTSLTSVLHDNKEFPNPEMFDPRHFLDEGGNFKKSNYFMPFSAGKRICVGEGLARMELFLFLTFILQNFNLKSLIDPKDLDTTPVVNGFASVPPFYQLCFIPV
CYP2C9 inh: inhibitors of human CYP2C9; P11712; CYP2C9 Supersomes, luciferin-H conversion, luminescence; inhibition, % at 5 µM; actives 20% (n = 96,000);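 active means blocking of liver enzyme CYP2C9 beyond about 50% at 5 µM, limit read from the data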
PostGolgi yeast: growth inhibition of a yeast mutant, post-Golgi transport screen; post-Golgi transport phenotypic cell assay; inhibition, % at 10 µM; actives 0.9% (n = 98,000); AID 739;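 further: yeast cells grown in 1536-well plates; yeast grown about 18 h at 30C before absorbance read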
CYP2C19 act: increases human CYP2C19 enzyme activity. recombinant CYP2C19, luciferin-H EGE luminescence; active compounds read high; 0 = fully inhibited enzyme, 1 = untreated enzyme. activation factor at 5 µM. 96,000 tested, under 10 active;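 active means activation factor of at least 2 at 5 µM in the primary screen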
CYP2C9 act: increases human cytochrome P450 2C9 activity. P11712. recombinant CYP2C9, luciferin-H conversion, luminescence; active compounds read high; factor 1 = untreated enzyme, 0 = blocked. activation factor at 5 µM. actives 1.4% (n = 96,000);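 active means activation factor of 2 or more for CYP2C9 at a 5 µM dose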
A number is an active result; n = inactive; x = no result given. Unless noted, no stated cut-off is given here; in the data, active means inhibition above about 30%; inactive means the rest.

SMILES | PostGolgi ctrl | CYP2C19 inh | CYP2C9 inh | PostGolgi yeast | CYP2C19 act | CYP2C9 act
O=C(c1ccccc1)N1CCN(c2ncnc3sc4c(c23)CCC4)CC1 | n | 92.2 | 82.9 | n | n | n
CCc1ccc(C(C)NC(=O)c2ccc(F)cc2)cc1 (stereo not given) | n | 55.2 | 51.3 | n | n | n
NC(N)=N/N=C/c1ccc(OCc2ccccc2Cl)cc1 | 36.2 | n | n | n | n | n
Cc1sc2c(c1C)C(=O)NC(c1cccc(O)c1)N2 (stereo not given) | n | n | n | n | n | n
CCCS(=O)(=O)c1nc(S(=O)(=O)c2ccc(C)cc2)c(N2CCCC2)s1 | n | n | n | n | n | n
N/C(=N\c1nc2c(c(=O)[nH]1)CCC2)Nc1ccccc1C(F)(F)F | n | x | x | n | x | x
COc1ccc(C)cc1S(=O)(=O)N1CCN(c2cccc(C(F)(F)F)c2)CC1 | n | 98 | n | n | n | n
Cc1onc(-c2ccccc2Cl)c1C(=O)OCC(=O)c1ccc2c(c1)OCCO2 | n | 55.1 | n | n | n | n
Cc1cc(C)c2oc(-c3ccc(C)c(NC(=S)NC(=O)/C=C/c4ccco4)c3)nc2c1 | n | 97.1 | n | n | n | n
COc1ccc(CNC(=O)Nc2cccc(C)c2)cc1 | n | n | n | n | n | n
CCSc1nnc(N(CCC#N)CCC#N)s1 | n | n | n | n | n | n
CS(=O)(=O)Nc1ccc(OCc2ccccc2)cc1 | 31 | n | n | n | n | n
CC(=O)Nc1ccc(S(=O)(=O)Nc2cccc(N(C)S(C)(=O)=O)c2)cc1 | n | n | n | n | n | n
CCOC(=O)N1CCC(n2c(SCC(=O)N3CCCC3)nc3ccccc3c2=O)CC1 | n | n | n | n | n | n
Cc1ccc2c(CN3CCN(Cc4ccc5c(c4)OCO5)CC3)cc(=O)oc2c1C | n | n | n | n | n | n
Cn1cnnc1SCC(=O)Nc1ccccc1C(=O)NC1CCCC1 | n | n | n | n | n | n
CCOC(=O)c1oc2ccccc2c1CN1CCN(c2ccccc2)CC1 | n | 52 | n | n | n | n
COc1ccc(Cl)cc1-n1c(C)cc(C=O)c1C | n | 87 | 60 | n | n | n
COc1ccc(S(=O)(=O)NCc2cccs2)cc1 | n | 95 | n | n | n | n
NC(=O)C1CCN(c2oc(-c3ccccc3F)nc2S(=O)(=O)c2ccc(Cl)cc2)CC1 | n | 52 | n | n | n | n
O=C(NC1CCCC1)C(c1cccnc1)N(C(=O)c1csnn1)C1CC1 (stereo not given) | n | n | n | n | n | n
CCN(CC)S(=O)(=O)c1ccc(NC(=O)c2c(-c3ccccc3)noc2C)cc1 | n | 64.7 | n | n | n | n
Cc1cccc(C(=O)NCCN(C)C)c1 | n | n | n | n | n | n
Cc1ccc2c(C)nc(NC3=NCN(Cc4ccccc4)CN3)nc2c1 | x | n | n | x | n | n
COc1ccc(-n2c(N)c(C(=O)NCc3ccco3)c3nc4ccccc4nc32)c(OC)c1 | n | n | n | n | n | n
SMILES | PostGolgi ctrl | CYP2C19 inh | CYP2C9 inh | PostGolgi yeast | CYP2C19 act | CYP2C9 act
COc1cc(CCNC(=O)c2cnn3ccccc23)cc(OC)c1OC | n | n | n | n | n | n
Cc1cccc(/C=C2/SC(=O)N(Cc3ccccc3)C2=O)n1 | n | n | n | n | n | n
Cc1ccc(-c2noc(CNCCCN(C)C)n2)cc1 | n | n | n | n | n | n
O=C1C2C3C=CC(C3)C2C(=O)N1c1n[nH]c(-c2cccnc2)n1 (stereo not given) | n | n | n | n | n | n
Cc1nc(NC(C)c2ccccc2)c2oc3ccccc3c2n1 (stereo not given) | 74 | n | 61 | n | n | n
CC(C)NC(=O)c1cccc(Cn2cc(Cl)cn2)c1 | n | n | n | n | n | n
CCC(=O)c1ccccc1OCCCN1C(=O)NC(C)(C)C1=O | n | 61.9 | n | n | n | n
Cc1ccc(CN2C(=O)CCC2C(=O)NCc2ccco2)cc1 (stereo not given) | n | n | n | n | n | n
CC(=O)c1c(C)[nH]c(C(=O)CSc2nc3ccccc3c(=O)n2CCCN2CCOCC2)c1C | n | 69 | 66 | n | n | n
COc1ccc(S(=O)(=O)N(Cc2cccs2)C2CCCC2)cc1 | 31 | n | n | n | n | n
COc1ccc(N2CCC(CNC(=O)Nc3ccccc3)C2)cc1 (stereo not given) | n | 59.6 | n | n | n | n
CCc1ccc(N2CC(C(=O)Nc3nnc(CC)s3)CC2=O)cc1 (stereo not given) | n | n | n | n | n | n
